We go through 98 compounds from ChEMBL document CHEMBL3988442, “University of Dundee, Small-Polar-MMV Screening Library” (2021).

About 13,000 (27%) of roughly 48,000 compounds showed an effect of 50% or more. This is one part of the list.

The test system of the experiment is Wolbachia pipientis. Nature of the experiment: Anti-Wolbachia Cell-Based Screen. It counts as functional. The arrangement: scale not given: in the data most compounds retested in dose-response had high values. The following applies: 5 µM.
Consider `Cc1cc(NS(=O)(=O)c2c[nH]c3ncccc23)no1`, for which the “Percent Effect” value is -5.183%. Regarding `Cc1ccc(C(=O)N2CCC(c3noc(-c4cccnc4)n3)CC2)cn1`, the “Percent Effect” value is given as 104.3%. On to `Cl.c1ccc(-c2ccc(C3CNCCO3)nc2)cc1` (stereo not drawn), for which the “Percent Effect” value is recorded as -0.3347%.

Turning to `CCn1nc(C)c(CNC(=O)NCC(C)(O)c2ccc(C)o2)c1C` (stereo not drawn), the “Percent Effect” value was 57.07%. Then `Cc1cc(C)n(CC2CN(CC(=O)Nc3ccncc3)CCO2)n1` (stereo not drawn), with 89.28%; and `CC(C)Cc1cc(C(=O)NCCn2nc3ccccn3c2=O)[nH]n1`, with -3.6%.

With `CN(C)c1cncc(-c2ccnc3c2ccn3C)n1`, the “Percent Effect” value is listed as -34.59%. Then `COc1cc(NC(=O)NC2CCOCC2)ccc1N1CCOC1=O`, with -14.6%; and `CS(=O)(=O)CCCC(=O)Nc1cc(Cl)c(Cl)cn1`, with 1.598%; and `CCc1ncncc1C(=O)NCCNS(=O)(=O)c1ccc(C)cc1`, with 8.343%. In the case of `Cc1ccccc1C(=O)NCc1ccc(N2CCNC(=O)C2)cc1`, the “Percent Effect” value was 3.423%. Then `CC(C)C(=O)N1CCOC[C@H](Oc2ccc(C(F)(F)F)cc2)C1`, with -12.72%.

Regarding `CC(C)N(C)Cc1cc(=O)n2c(n1)CN(C(=O)c1ccnnc1)CCC2`, the “Percent Effect” value is listed as 96.43%.

In the case of `OCCN1CCN(CC2(O)CCCCC2)CC1`, the “Percent Effect” value is recorded as -8.643%. The same measure for `COc1ccccc1C1(CNc2snc(Cl)c2C#N)CCOCC1`: -1.634%; for `CN1CCCn2c(nc(CNC(=O)c3ccsc3)cc2=O)C1.O=C(O)C(F)(F)F`: -36.6%; for `CNC(=O)COC1COC2(CCN(c3cnccn3)CC2)C1.O=C(O)C(F)(F)F` (stereo not drawn): 11.18%.

Regarding `CCn1c(CN(C)C)nnc1C1CCN(Cc2ccccc2)CC1`, the “Percent Effect” value worked out at 3.823%. Then `Cc1ccc(N2CCCN(C(=O)c3cc(CC(C)C)n[nH]3)CC2)nn1`, with 3.453%; and `CC(NCc1nnc2n1CCCC2)c1nc(-c2cccs2)no1` (stereo not drawn), with -0.8773%. The same measure for `O=C(c1csc(C2CC2)n1)N1CCCC1Cn1cccn1` (stereo not drawn): 109.4%; for `C[C@@H]1CN(Cc2ccncc2)C[C@@]1(O)C1CC1`: 102.1%. The same measure for `CCC1=NN2C(=N)/C(=C/c3cccc(Cl)c3)C(=O)N=C2S1`: 3.278%.

`Cc1nc(C)n(CC2CCCN(Cc3nc(C4CC4)no3)C2)n1` (stereo not drawn): the “Percent Effect” value was 2.839%. Then `O=C(c1cn[nH]c1)N1CCC2(CCCN(Cc3ccc(F)c(F)c3)C2)C1` (stereo not drawn), with -7.691%; and `Cc1ccc(NC(=O)c2cccc(N(C)C)c2)nc1`, with -7.622%.

Turning to `Cc1ccccc1Cc1nc(CSc2nnc(N)n2C)no1`, the “Percent Effect” value is 3.092%.

With `COCCOc1ccnc(-c2noc([C@@H]3CCCN3C)n2)c1`, the “Percent Effect” value is on record as -6.49%.

`Cc1noc(C)c1CC(=O)N1CCCN(C)c2ccc(Cl)cc21`: the “Percent Effect” value amounted to 108.2%. Then `Cc1n[nH]c(C2CN(Cc3csc(C4CCCC4)n3)CCO2)n1` (stereo not drawn), with 6.822%; and `Cc1ccc(-n2nnc(CC(=O)N3CCOCC3)c2C)cc1`, with -5.261%. As to `CCCc1cc(C(=O)N2CCCC(n3ccnc3C)C2)[nH]n1` (stereo not drawn), the “Percent Effect” value turned out to be -7.935%. Regarding `Cc1ccc2c(c1)nc1n2[C@@H](CNC(=O)c2cccnc2)COC1`, the “Percent Effect” value is on record as -3.716%. The same measure for `CCN(CC)c1ncnc2c1CCN(CC1CCOCC1)CC2.O=C(O)C(F)(F)F`: -1.394%; for `CN1CCCc2cc(CNC(=O)c3cc[n+]([O-])cc3)ccc21`: 106.3%; for `Cc1cc(C(F)(F)F)nn1C(C)C(=O)Nc1ccncc1` (stereo not drawn): 11.57%.

As to `COc1ccc(CCNC(=O)N2CCCC(c3nncn3C)C2)cc1` (stereo not drawn), the “Percent Effect” value was 95.68%. The same measure for `Cc1ncc(C)c(N2Cc3cnn(Cc4ccc(F)cc4)c3C2)n1`: 15.3%; for `Cn1cc(Cl)cc1C(=O)N1CCC2(CCCN(CC3CCC3)C2=O)C1` (stereo not drawn): -14.89%.

In the case of `Cn1ncc2c1C(COCC1CC1)CN(Cc1ccco1)C2` (stereo not drawn), the “Percent Effect” value stood at -0.8913%.

In the case of `COc1ccc(-c2ccc(C(=O)NS(C)(=O)=O)c(F)c2)c(F)c1`, the “Percent Effect” value turned out to be 2.644%. On to `Cc1cccc(-n2nc(CC(C)C)nc2CCCC(N)=O)c1`, for which the “Percent Effect” value was 10.56%. Regarding `CN(CCCc1nccn1C)c1nccc(N2CCC(O)C2)n1` (stereo not drawn), the “Percent Effect” value is reported as 13.17%. The same measure for `CCN(c1ccc(C(=O)N2CCCC2c2cnn(C)c2)cn1)C(C)C` (stereo not drawn): 103.8%; for `CCOCC1(CNCc2cc(O)c3cc(C)ccc3n2)CC1`: 1.355%; for `CC(C)c1nccn1C1CCCN(C(=O)c2ccc3nncn3c2)C1` (stereo not drawn): 89.79%. The same measure for `Cc1nn(C)c(C)c1C1CCCN1Cc1nc(N)c2ccccc2n1` (stereo not drawn): 120.3%; for `CC(C)c1noc(CS(=O)(=O)Cc2nc(C(C)C)no2)n1`: -3.73%. As for `NC(=O)c1cncc(N2CCN(Cc3cccc4nsnc34)CC2)n1`, the “Percent Effect” value is listed as -24.77%. In the case of `CCOCCN1CCN(CCCc2nnnn2-c2ccccc2)CC1`, the “Percent Effect” value was -8.911%. The same measure for `Cc1ccc(-c2cnnc(NCC3(N4CCOCC4)CCCC3)n2)o1`: 10.34%; for `CC1=C(CCN2C[C@H](O)[C@@H](N3CCOCC3)C2)C(C)(C)CCC1`: 0.7691%.

For `CN(CCn1cccn1)C1CCCN(Cc2noc(C3CC3)n2)C1` (stereo not drawn), the “Percent Effect” value was 100.3%. Then `COCCC1(C(=O)O)CCCN(Cc2ccccc2OCCO)C1` (stereo not drawn), with -7.98%; and `Cc1n[nH]c(C)c1CCC(=O)NCC1CCOc2ccccc2C1` (stereo not drawn), with -7.064%. Turning to `CN(C)C(=O)CCN1CC(c2ccccc2)(c2ccccc2)CCC1=O`, the “Percent Effect” value is -7.363%. The same measure for `O=C(c1cc(-n2cccn2)ccn1)N1CCOc2ccncc21`: -0.9385%; for `CS(=O)(=O)Nc1ccc(CNC(=O)CN2CCc3ccccc32)cc1`: 8.101%. Then `CN(Cc1cc(F)ccc1C#N)CC(C)(CO)CO`, with 8.99%. The same measure for `Cc1nc(C)n(CC2CN(c3ncccc3C#N)CCO2)n1` (stereo not drawn): 109.9%; for `O=C(NCC1(O)CCC1)c1c(O)cc(F)cc1F`: 120.5%.

Take `C[C@@H]1CN(C(=O)CCc2cnn(C)c2)CC[C@@]1(O)C1CCOCC1`: the “Percent Effect” value is recorded as -4.294%. The same measure for `COc1ccc(OCC(=O)NS(=O)(=O)c2ccc(Cl)s2)cc1`: 9.961%; for `COCCOC(=O)N1C[C@H]2CC[C@@H]1CN(C1Cc3ccccc3C1)C2`: 9.586%. The same measure for `Cc1cc2c(cc1CN1CCCCC1CCn1ccnc1C)OCO2` (stereo not drawn): 17.86%; for `CS(=O)(=O)c1nnc(NC(=O)CCc2ccc(Cl)s2)[nH]1`: -11.44%; for `CCNC(=O)c1ccoc1CN1c2ccccc2CC1C` (stereo not drawn): -6.269%. Then `Fc1ccc(CN2CC[C@H]3O[C@@H](COCc4cccnc4)CC[C@H]32)cc1.O=C(O)C(F)(F)F.O=C(O)C(F)(F)F`, with 0.3958%.

Regarding `CC1(c2ccccc2)CCCN(Cc2cncn2C2CC2)C1` (stereo not drawn), the “Percent Effect” value stood at -17.5%. As to `Cc1cc(C(=O)N2CCN[C@H](C)C2)c2ccc(F)cc2n1`, the “Percent Effect” value was determined as 95.19%.

As to `CN(C)C(=O)N[C@H]1CN(C2CCOCC2)[C@@H]2CCCO[C@H]12.O=C(O)C(F)(F)F`, the “Percent Effect” value is 16.52%. Then `COc1ccc(COCC(O)CNC(=O)c2cc(C)cc(C)c2)cc1` (stereo not drawn), with 13.74%; and `Cc1noc(C2CCC3(CCN(C(=O)c4cnccn4)CC3)O2)n1` (stereo not drawn), with 108.3%. Then `CC(C)N1CCN(C(=O)c2ccccc2NCc2cccnc2)CC1`, with 80.75%; and `CCC(NC(=O)c1cccc(N2CCCC2=O)c1)c1ccc(OC)cc1` (stereo not drawn), with -14.69%. The same measure for `CC(C)CC(C(=O)N1CCCSCC1)N1CCCCC1=O` (stereo not drawn): -10.63%; for `c1cc2n(n1)CC(CNCc1ccc(OC3CCCC3)nc1)CN2` (stereo not drawn): 90.58%. On to `CCN(CC)C(=O)N1CCN(Cc2cnc(C)nc2)[C@H]2CS(=O)(=O)C[C@H]21`, for which the “Percent Effect” value worked out at 94.21%. The same measure for `O=C(O)c1ccc(CN2CCCC(Cc3ccn[nH]3)C2)cc1` (stereo not drawn): 99.33%; for `Cc1cc(NC(=O)CN2CCOC(Cn3cccn3)C2)n(C)n1` (stereo not drawn): -0.9893%.

As to `O=C(O)c1ccc2c(c1)C1(CCCCC1)CN2C(=O)c1cccs1`, the “Percent Effect” value is recorded as -9.46%. Then `O=C(CN1CCc2ccccc21)Nc1ccc(OC(F)F)cc1`, with -23.08%. The same measure for `CN(CC1CCOCC1)C(=O)NCCCN1CCCCC1`: -10.18%; for `Cc1nc(C)n(CC2CCCCN2Cc2ncc(C(C)(C)C)o2)n1` (stereo not drawn): 8.215%; for `CC(=O)Nc1nc(C(=O)Nc2ccc(F)cc2)cs1`: -0.1776%. The same measure for `O=C(NC1CC1)N1CCc2ncnc(-c3ccncc3)c2CC1.O=C(O)C(F)(F)F`: -17.44%; for `Cc1cc(C)n(CC2CN(CC(=O)NC(C3CC3)C3CC3)CCO2)n1` (stereo not drawn): 97.21%; for `c1nc(N2CCc3[nH]cnc3C2)c2cc[nH]c2n1`: 98.13%. `CCC(CNC(=O)c1nc(=O)[nH][nH]1)Oc1cccc(F)c1` (stereo not drawn): the “Percent Effect” value is on record as 12.08%.

For `CN(CCCc1cnn(C)c1)Cc1cc2n(n1)CCNC2`, the “Percent Effect” value amounted to 121.7%. The same measure for `O=C(CCn1cccn1)NCCOc1ccc2c(c1)OCO2`: 104.8%; for `CCC(=O)NCC(c1ccc(SC)cc1)N1CCc2sccc2C1` (stereo not drawn): 101.9%. On to `Cc1cc(C)c(C#N)c(N2CCC(Cc3ccccc3)CC2)n1`, for which the “Percent Effect” value is given as -43.81%. The same measure for `Cc1cc(C)n(CC2CN(CC(=O)Nc3nncs3)CCO2)n1` (stereo not drawn): -6.247%; for `CCN(CC)CC1CN(Cc2ccco2)Cc2nccn2C1` (stereo not drawn): 84.77%.

For the compound `c1cc(-c2noc(-c3cc(C4CC4)[nH]n3)n2)cc(N2CCCCC2)n1`, the “Percent Effect” value is -19.77%. The same measure for `O=C(Nc1ccc(F)cc1)C1CNCCN1C(=O)CCc1cccnc1` (stereo not drawn): -3.468%. The same measure for `O=C(CCn1cccn1)N1CCC(c2nnc(-c3ccccn3)o2)CC1`: 80.52%.
